From the supplement of paper PMC6555819

Assays:
Assay in all cases: PBM binding z-score (relative to random genomic background probes); higher = stronger binding; sequences stand for … in GC…GCGATTGACAGCGTAGAATGAAGG
[1] = tested on: PPARg:RXRa DBDmut IVT, anti-RXR (DBD mutation: RXRa K156A/R161A, NR concentration 270 nM, RXRa partner concentration 90 nM)
How it was run: (§1)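 On custom Agilent 4×180K arrays, double-stranded probes with 34-nt variable regions carried direct-repeat seeds, single-nucleotide variants, half-site ablations or random human genomic background. Ligand-free nuclear receptor dimers were applied for 1 h, and binding was read with antibodies against each partner (one per run). Binding z-scores come from regression-normalized fluorescence, with the random background probes as reference.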

[2] = tested on: PPARg:RXRa IVT, anti-PPARg (NR concentration 270 nM, RXRa partner concentration 90 nM)
How it was run: as §1

[3] = tested on: PPARg DBDmut:RXRa IVT, anti-PPARg (DBD mutation: PPARg1 K132A/R137A, NR concentration 270 nM, RXRa partner concentration 90 nM)
How it was run: as §1

[4] = tested on: PPARg DBDmut IVT, anti-PPARg (DBD mutation: PPARg1 K132A/R137A, NR concentration 270 nM)
How it was run: as §1

[5] = tested on: PPARg homodimer (NR concentration 180 nM)
How it was run: as §1

[6] = tested on: PXR:RXRa (NR concentration 270 nM, RXRa partner concentration 90 nM)
How it was run: as §1

[7] = tested on: PXR homodimer (NR concentration 270 nM)
How it was run: as §1

[8] = tested on: RARa:RXR (NR concentration 270 nM, RXRa partner concentration 90 nM)
How it was run: as §1

[9] = tested on: RARa homodimer (NR concentration 270 nM)
How it was run: as §1

[10] = tested on: RARb:RXRa (NR concentration 270 nM, RXRa partner concentration 90 nM)
How it was run: as §1

[11] = tested on: RARb homodimer (NR concentration 270 nM)
How it was run: as §1

[12] = tested on: RARg:RXRa (NR concentration 270 nM, RXRa partner concentration 90 nM)
How it was run: as §1

[13] = tested on: RARg homodimer (NR concentration 270 nM)
How it was run: as §1

[14] = tested on: RXRa DBDmut IVT, anti-RXR (DBD mutation: RXRa K156A/R161A, NR concentration 90 nM)
How it was run: as §1

[15] = tested on: RXRa homodimer (NR concentration 180 nM)
How it was run: as §1

[16] = tested on: THRa:RXRa (NR concentration 90 nM, RXRa partner concentration 90 nM)
How it was run: as §1

[17] = tested on: THRa homodimer (NR concentration 90 nM)
How it was run: as §1

[18] = tested on: VDR:RXRa (NR concentration 270 nM, RXRa partner concentration 90 nM)
How it was run: as §1

[19] = tested on: VDR homodimer (NR concentration 270 nM)
How it was run: as §1

| Sequence | PBM binding z-score [1] | PBM binding z-score [2] | PBM binding z-score [3] | PBM binding z-score [4] | PBM binding z-score [5] | PBM binding z-score [6] | PBM binding z-score [7] | PBM binding z-score [8] | PBM binding z-score [9] | PBM binding z-score [10] | PBM binding z-score [11] | PBM binding z-score [12] | PBM binding z-score [13] | PBM binding z-score [14] | PBM binding z-score [15] | PBM binding z-score [16] | PBM binding z-score [17] | PBM binding z-score [18] | PBM binding z-score [19] |
| --- | --- | --- | --- | --- | --- | --- | --- | --- | --- | --- | --- | --- | --- | --- | --- | --- | --- | --- | --- |
| CGTCCAAGGTCGGCAGGTCAGTGAAAGCGACGTG | -0.305 | 0.214 | -0.718 | -1.66 | 0.288 | 1.23 | -0.703 | 1.88 | -0.686 | 3.17 | 3.1 | 3.38 | 3.66 | 1.36 | 2.08 | 2.13 | 0.0758 | 1.28 | 0.171 |
| ATATGTAGGTTAGCTGTGGTCATTCAGACTAGGC | 6.97 | 6.07 | 2.72 | 2.03 | 1.37 | 1.3 | 0.0563 | 1.3 | 0.467 | 1.2 | 1.13 | 0.752 | 0.985 | 0.139 | 0.643 | 3.29 | -0.0944 | 0.859 | 0.494 |
| CCTTACGGGACAAGGTTATAGCACGGGTGGTACG | -0.648 | 0.0765 | -0.507 | -0.996 | 0.819 | 0.699 | 0.148 | 1.01 | 0.441 | 0.996 | 1.07 | 1.07 | 0.894 | -0.464 | 1.35 | 1.08 | 0.341 | 0.416 | 0.555 |
| CAAACTAGGTCACCGGAAGGCCAAAGTCCGCATG | 8.65 | 8.96 | 1.86 | 0.375 | 2.09 | 2.85 | -0.0574 | 3.4 | 0.162 | 4.54 | 3.78 | 5.9 | 5.62 | 1.55 | 3.59 | 3.53 | 1.43 | 3.23 | 0.943 |
| CAAACTAGGTCGCCGGAAGGTCAAAGTCCGCATG | 6.5 | 6.56 | 2.57 | 0.739 | 3.61 | 4.72 | 0.959 | 5.67 | 0.693 | 3.94 | 4.43 | 6.47 | 4.32 | 1.22 | 4.39 | 3.68 | 1.44 | 4.5 | 2.39 |
| CTACCAAGGTGAACAAGGTCCTTGATTACTATTC | 2.33 | 2.45 | 0.391 | -0.0815 | 0.182 | 0.728 | 0.218 | 0.944 | -0.035 | 1.64 | 1.02 | 0.733 | 0.947 | 0.723 | 0.86 | 2.29 | 1.03 | 3.56 | 0.358 |
| GATACAGCGTCAAGGCCAGAGTACGCGTATTGAT | -0.697 | -0.358 | -0.853 | -0.941 | -0.474 | -0.434 | -0.406 | -0.6 | -0.441 | 0.0727 | -0.276 | -0.245 | 0.129 | -0.11 | -0.253 | -0.179 | -0.406 | -0.35 | 0.0516 |
| AGAATGAAGTTACCAAAGATCAGGGAAACGCTTG | -0.595 | -0.423 | 0.443 | 0.266 | -0.127 | -0.206 | -0.375 | -0.000481 | -0.214 | -0.335 | -0.995 | 0.125 | 0.206 | -0.628 | 0.402 | -0.228 | -1.02 | -0.38 | -0.257 |
| ACTATTAATTGAGACGAGGGCAACCGATAGGTTG | 0.0464 | 0.914 | 1.03 | 1.13 | 2.25 | 0.755 | 1.25 | 0.914 | 1.68 | 1.01 | 1.56 | 0.73 | 0.967 | 0.688 | 0.753 | 1.33 | 1.03 | 0.764 | 1.64 |
| CAAACTAGGTCACAGAGGTCAATGTCCGTGCGTA | 8.72 | 9.05 | 4.01 | 2.12 | 4.75 | 6.6 | 10.6 | 7.36 | 2.65 | 5.17 | 5.68 | 6.89 | 7.2 | 3.06 | 6.85 | 4.66 | 2.96 | 7.62 | 6.33 |
| GGAACGAGGGCAAGTTGTTAGCAGAGTTTGATGG | 3.77 | 2.94 | -0.421 | -0.269 | 0.194 | 0.979 | 0.561 | 0.459 | -0.28 | 2.78 | 1.42 | 1.49 | 1.82 | 2.39 | 0.957 | 1.46 | 0.187 | 0.88 | 1.65 |
| TCGAGTAGGTTAGTCGGGGCCTTCAGCCAACATA | 1.83 | 1.08 | -1.4 | -0.48 | -0.555 | -0.49 | -0.597 | -0.0225 | -1.38 | 0.0952 | -0.149 | -0.47 | -0.571 | 0.14 | -0.278 | 1.57 | -0.433 | -0.158 | -0.455 |
| CAGCCTAGGTCAGGGCCCGTATAGGAGGAACGTT | 1.27 | 1.55 | -1.13 | -1.09 | 0.811 | -0.134 | -0.829 | 0.752 | -0.25 | 3.23 | 2.26 | 2.9 | 3.84 | -0.894 | 1.46 | 1.73 | 0.213 | 0.0568 | -0.478 |
| GCTATTAGTTGAAAGGGCAACCAAATGATTCTCG | 0.461 | 1.15 | 0.444 | 0.602 | 0.903 | 0.803 | 0.104 | 1.48 | 0.766 | 2.13 | 2.12 | 1.54 | 1.36 | 1 | 1.26 | 0.682 | -0.397 | 0.604 | 0.22 |
| CTACCAAGGTGAACAAGCTCGTTGATTACTATTC | 2.56 | 2.23 | 0.852 | 0.253 | 0.000283 | -0.0454 | -0.0254 | 0.251 | 0.281 | 1.41 | 0.567 | 0.606 | 0.761 | 0.373 | 0.526 | 1.63 | 0.878 | 0.121 | -0.237 |
